Hits are enriched below; roughly 0.84% of the tested compounds scored in any of these assays.
PPARg SRC-1 ag: promotes SRC-1 coactivator recruitment by human PPARgamma; P37231; PPARgamma-SRC-1 coactivator recruitment biochemical assay; activation, % at 8 µM; 200,000 tested, 0.41% active; AID 631; in the data active means activation above about 19%;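 further: 0% = DMSO and 100% = reference agonist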
Target sequence (P37231 whole entry, looked up): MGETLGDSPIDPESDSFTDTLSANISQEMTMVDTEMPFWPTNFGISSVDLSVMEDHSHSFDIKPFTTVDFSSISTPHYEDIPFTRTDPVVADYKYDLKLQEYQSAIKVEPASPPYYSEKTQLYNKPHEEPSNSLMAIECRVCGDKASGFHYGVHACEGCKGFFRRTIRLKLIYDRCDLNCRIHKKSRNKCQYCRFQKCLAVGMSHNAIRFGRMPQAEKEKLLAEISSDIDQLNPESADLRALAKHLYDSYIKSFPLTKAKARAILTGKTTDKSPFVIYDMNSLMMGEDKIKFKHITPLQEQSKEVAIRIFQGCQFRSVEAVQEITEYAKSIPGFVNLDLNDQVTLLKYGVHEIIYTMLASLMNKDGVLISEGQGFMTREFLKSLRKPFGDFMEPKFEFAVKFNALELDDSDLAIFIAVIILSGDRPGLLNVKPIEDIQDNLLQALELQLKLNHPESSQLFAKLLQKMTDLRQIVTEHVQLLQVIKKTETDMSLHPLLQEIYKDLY
SRC2 TRFRET art: flags TR-FRET format artefacts in PPARgamma SRC-2 recruitment agonist screen; AID 1049; 200,000 tested, 0.4% active; TR-FRET ratio at 8 µM; TR-FRET artefact counter-screen; hits give high values
SRC3 TRFRET art: flags TR-FRET format artefacts in PPARgamma SRC-3 recruitment agonist screen; TR-FRET artefact counter-screen, PPARgamma/SRC-3 format; hits give high values; TR-FRET ratio at 8 µM; 99,000 tested, 0.39% active
SRC1 TRFRET art: TR-FRET artefact, counter-screen to PPARgamma/SRC-1 agonist assay; TR-FRET ratio at 8 µM; TR-FRET detection artefact counter-screen, emission ratio; hits give high values; AID 1051; 99,000 tested, 0.34% active; in the data active means TR-FRET ratio above about 2300
PPARg SRC-2 ag: PPARgamma-driven SRC-2 recruitment agonism | activation, % at 8 µM | PPARgamma LBD-SRC-2 recruitment, biochemical | 200,000 tested, 0.34% active; in the data active means activation above about 22%;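 further: 0% = vehicle and 100% = reference agonist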
PPARg SRC3 recr: agonists of human PPARgamma SRC-3 coactivator recruitment; biochemical PPARgamma/SRC-3 coactivator recruitment assay; activation, % at 8 µM; 200,000 tested, 0.26% active; AID 731; in the data active means activation above about 23%;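 further: 0% = DMSO and 100% = reference agonist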
Active calls of the source: *. Unless noted, no stated cut-off is given here; in the data, active means TR-FRET ratio above about 2000; inactive means the rest.

How did COc1cccc(C(=O)Oc2c(Br)cc(Br)cc2/C=N/NC(=O)c2cc(C)[nH]n2)c1 do in these assays?
PPARg SRC-1 ag: 4; SRC2 TRFRET art: 1590; SRC3 TRFRET art: 1523; SRC1 TRFRET art: 1818; PPARg SRC-2 ag: 5; PPARg SRC3 recr: 5

What do the screens show for `CC(C)(C)c1ccccc1NC(=O)c1c(O)c2cccc3c2n(c1=O)CC3`?
PPARg SRC-1 ag: -8; SRC2 TRFRET art: 1499; SRC3 TRFRET art: 2335*; SRC1 TRFRET art: 1835; PPARg SRC-2 ag: 1; PPARg SRC3 recr: -1

How did CC(=O)c1c(C)[nH]c(C(=O)CSc2nnc(-c3ccco3)o2)c1C do in these assays?
PPARg SRC-1 ag: 10; SRC2 TRFRET art: 1762; SRC3 TRFRET art: 1786; SRC1 TRFRET art: 1872; PPARg SRC-2 ag: 10; PPARg SRC3 recr: 4

How did O=C(Nc1ccccc1F)Nc1cc(S(=O)(=O)N2CCOCC2)ccc1N1CCCC1 do in these assays?
PPARg SRC-1 ag: 7; SRC2 TRFRET art: 1691; SRC3 TRFRET art: 1572; SRC1 TRFRET art: 1664; PPARg SRC-2 ag: 9; PPARg SRC3 recr: -2

Results for Cc1c(C(=O)Nc2ccncc2)sc2nc(-c3ccc(F)cc3)cn12 ?
PPARg SRC-1 ag: 6; SRC2 TRFRET art: 1995*; SRC3 TRFRET art: 2105*; SRC1 TRFRET art: 2289; PPARg SRC-2 ag: 22; PPARg SRC3 recr: 13

How did O=C(Cc1ccc(Cl)cc1)Nc1ccc2oc(-c3ccncc3)nc2c1 do in these assays?
PPARg SRC-1 ag: 6; SRC2 TRFRET art: 1678; PPARg SRC-2 ag: 9; PPARg SRC3 recr: 1

What do the screens show for `CCSc1oc(-c2ccccc2)nc1S(=O)(=O)c1ccccc1`?
PPARg SRC-1 ag: 0; SRC2 TRFRET art: 1802; PPARg SRC-2 ag: 14; PPARg SRC3 recr: 10

Results for O=C(Nc1ccc2ccccc2c1)c1cn(-c2ccccc2)nc1-c1cccs1 ?
PPARg SRC-1 ag: 11; SRC2 TRFRET art: 2107*; PPARg SRC-2 ag: 9; PPARg SRC3 recr: 14

What do the screens show for `COc1ccc(S(=O)(=O)Nc2cc3c(cc2C(C)=O)OCO3)cc1`?
PPARg SRC-1 ag: 3; SRC2 TRFRET art: 1580; SRC3 TRFRET art: 1517; SRC1 TRFRET art: 1829; PPARg SRC-2 ag: -5; PPARg SRC3 recr: 4

How did Cc1sc(NC(=O)CSC2=NCCS2)nc1-c1ccccc1 do in these assays?
PPARg SRC-1 ag: -1; SRC2 TRFRET art: 1486; PPARg SRC-2 ag: 3; PPARg SRC3 recr: 7

What do the screens show for `CCN(CC)C(=O)CSc1nc2ncccc2[nH]1`?
PPARg SRC-1 ag: 6; SRC2 TRFRET art: 1315; PPARg SRC-2 ag: 10; PPARg SRC3 recr: 32*

What do the screens show for `CCn1c2ccccc2n2c(=O)c(=O)n(CC(=O)Nc3ccc(C(C)C)cc3)nc12`?
PPARg SRC-1 ag: -2; SRC2 TRFRET art: 1550; SRC3 TRFRET art: 1635; SRC1 TRFRET art: 1736; PPARg SRC-2 ag: 3; PPARg SRC3 recr: 0

What do the screens show for `CSc1nc(SCC(=O)NCc2ccco2)c2c3c(sc2n1)COC(C)(C)C3`?
PPARg SRC-1 ag: 6; SRC2 TRFRET art: 1380; SRC3 TRFRET art: 1689; SRC1 TRFRET art: 2101; PPARg SRC-2 ag: 4; PPARg SRC3 recr: -2

How did N#Cc1c(N)nc(SCC(=O)NC2CCCCC2)c(C#N)c1-c1ccc(Cl)cc1 do in these assays?
PPARg SRC-1 ag: 43*; SRC2 TRFRET art: 1518; PPARg SRC-2 ag: 4; PPARg SRC3 recr: 2

Results for CCOC(=O)c1sc2nc(C)n(N)c(=O)c2c1C ?
PPARg SRC-1 ag: 9; SRC2 TRFRET art: 1780; SRC3 TRFRET art: 1653; SRC1 TRFRET art: 1913; PPARg SRC-2 ag: 6; PPARg SRC3 recr: 6

How did CCOC(=O)/C(C#N)=C\c1ccc(CC)s1 do in these assays?
PPARg SRC-1 ag: -4; SRC2 TRFRET art: 1512; PPARg SRC-2 ag: -4; PPARg SRC3 recr: -9

How did CCOc1ccc(S(=O)(=O)c2c(C(=O)c3ccc(C)cc3)cnc3cc4c(cc23)OCCO4)cc1 do in these assays?
PPARg SRC-1 ag: 8; SRC2 TRFRET art: 2406*; SRC3 TRFRET art: 2812*; SRC1 TRFRET art: 2755*; PPARg SRC-2 ag: -3; PPARg SRC3 recr: 10

What do the screens show for `CC(/C=N/NC(=O)NC1CCCCC1)=C\c1ccccc1`?
PPARg SRC-1 ag: -1; SRC2 TRFRET art: 2081*; SRC3 TRFRET art: 1722; SRC1 TRFRET art: 2009; PPARg SRC-2 ag: 7; PPARg SRC3 recr: 2

Results for CCCN(CCC)CCCNC(=O)c1cc2c(=O)[nH]c3ccccc3c2n1C ?
PPARg SRC-1 ag: -2; SRC2 TRFRET art: 1538; SRC3 TRFRET art: 1380; SRC1 TRFRET art: 1663; PPARg SRC-2 ag: 3; PPARg SRC3 recr: -1

Results for CCOC(=O)C1=C(C)OC(N)=C(C#N)C1c1cc2ccccc2nc1N1CCCCC1 (centres undefined) ?
PPARg SRC-1 ag: 15; SRC2 TRFRET art: 1713; PPARg SRC-2 ag: 15; PPARg SRC3 recr: 26*

Results for CC(=O)N1CCN(c2ccc(NC(=O)/C=C/c3ccccc3)cc2)CC1 ?
PPARg SRC-1 ag: 9; SRC2 TRFRET art: 1649; SRC3 TRFRET art: 1652; SRC1 TRFRET art: 2020; PPARg SRC-2 ag: 24*; PPARg SRC3 recr: 5

Results for O=C(O)Cc1ccc(C(=O)c2ccc(Cl)cc2Cl)s1 ?
PPARg SRC-1 ag: 0; SRC2 TRFRET art: 1896; SRC3 TRFRET art: 1693; SRC1 TRFRET art: 2208; PPARg SRC-2 ag: 7; PPARg SRC3 recr: 0

How did COC(=O)c1ccc2c(=O)n(Cc3ccco3)c(SCC(=O)Nc3ccc(C)c(Cl)c3)nc2c1 do in these assays?
PPARg SRC-1 ag: 16; SRC2 TRFRET art: 1665; PPARg SRC-2 ag: 10; PPARg SRC3 recr: -11

How did N#CC1=C(N)OC2=C(CCC/C2=C/c2ccoc2)C1c1ccoc1 (centres undefined) do in these assays?
PPARg SRC-1 ag: 15; SRC2 TRFRET art: 1567; PPARg SRC-2 ag: 18; PPARg SRC3 recr: 31*

How did Cc1ccc(/C=C(\C#N)c2nn(-c3ccccc3)c(N)c2C#N)cc1 do in these assays?
PPARg SRC-1 ag: -4; SRC2 TRFRET art: 1725; SRC3 TRFRET art: 1337; SRC1 TRFRET art: 1776; PPARg SRC-2 ag: -3; PPARg SRC3 recr: -4

Results for O=C(Nc1nnc(C(F)(F)F)s1)c1ccc(Br)s1 ?
PPARg SRC-1 ag: 18; SRC2 TRFRET art: 2104*; SRC3 TRFRET art: 2443*; SRC1 TRFRET art: 2300; PPARg SRC-2 ag: 21; PPARg SRC3 recr: 14

What do the screens show for `CCN1/C(=C/c2ccc3cc(C)ccc3[n+]2C)Sc2ccc3sccc3c21`?
PPARg SRC-1 ag: 96*; SRC2 TRFRET art: 2435*; SRC3 TRFRET art: 2512*; SRC1 TRFRET art: 3458*; PPARg SRC-2 ag: 53*; PPARg SRC3 recr: 46*

What do the screens show for `Cc1ccc(-n2c(C)cc(C(=O)COc3c(CO)cc(F)cc3CO)c2C)cc1C`?
PPARg SRC-1 ag: 0; SRC2 TRFRET art: 1818; SRC3 TRFRET art: 1503; SRC1 TRFRET art: 2057; PPARg SRC-2 ag: 22*; PPARg SRC3 recr: 5

Assay outcomes (PubChem)
